Bioassay records as filed in PubChem BioAssay.
Peg3 prom inh: inhibitors of Peg3 promoter | AID 588405 | hit rate 1.7% among 360,000 | inhibition, % at 20 µM | HeLa PEG-Prom luciferase reporter, luminescence, overnight;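 active = inhibition of at least 50% at 20 µM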
PAX8 inh HTS: lowers PAX8-driven luciferase in RMG-I cells. inhibition, % at 12.6 µM. RMG-I TPO-luciferase reporter, SteadyGlo, 24 h. AID 652154. hit rate 1.2% among 360,000;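 active = mean replicate inhibition at least 60% with every replicate also reaching 60%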;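 note: luciferase light reporting Pax8 driven TPO promoter activity; plate controls were median of neutral control wells for no effect and mitoxantrone controls for full effect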
EBV LMP1 NFkB: reduces LMP1-driven NF-kappaB luciferase signal. LMP1-induced NF-kappaB luciferase reporter cells, luminescence. inhibition, % at 12.5 µM. hit rate 0.69% among 350,000. AID 504558; in the data active = inhibition above about 41%;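 note: 0% = neutral control wells and 100% = reference inhibitor control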
Shn3 3UTR inh: inhibitors of Schnurri-3 3'UTR reporter in osteoblasts; hit rate 0.52% among 360,000; inhibition, % at 12.5 µM; Clone20 osteoblast Shn3 3'UTR firefly luciferase, 24 h; AID 588674;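 active = mean inhibition of at least 75% with every replicate also reaching 75%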;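 note: 0% = median of neutral control wells and 100% = pilot-screen positive control compound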
HIF-2a block: inhibitors of HIF-2a | 786-0 RCC cells HIF-2a reporter, luciferase luminescence, overnight | inhibition, % at 18.8 µM | hit rate 0.72% among 360,000 | AID 624352;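 active = inhibition of the luminescence signal of 40% or more relative to plate controls, in a single-dose primary screen at 18.75 µM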
TRPM1 prom inh: inhibitors of MITF-driven TRPM1 promoter in melanoma cells; AID 488899; inhibition, % at 12.5 µM; hit rate 0.83% among 330,000; SK-MEL-5 TRPM1 promoter luciferase, 24 h;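 active = mean inhibition across replicates of 60% or more, whatever share of single replicates reaches that level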
The depositor's hits bear a star. Hits are enriched below; roughly 2.8% of the tested compounds scored in any of these assays.

What do the screens show for `C[C@@H]1CCCCO[C@@H](CN(C)Cc2ccc(C(F)(F)F)cc2)[C@@H](C)CN([C@H](C)CO)C(=O)c2cc(NS(=O)(=O)c3ccccc3)ccc2O1`?
PAX8 inh HTS: 16.1

Results for C[C@@H]1CCCCO[C@H](CN(C)Cc2ccc(Cl)c(Cl)c2)[C@@H](C)CN([C@@H](C)CO)C(=O)c2cc(NC(=O)Nc3ccc(F)cc3)ccc2O1 ?
PAX8 inh HTS: 88.7*

How did O=C(O)CCCN1C(=O)/C(=C\c2ccco2)SC1=S do in these assays?
Peg3 prom inh: 24.5; PAX8 inh HTS: 21.1; EBV LMP1 NFkB: -0.5; Shn3 3UTR inh: -4.5; HIF-2a block: 55.3*; TRPM1 prom inh: 19.6

Results for COc1ccc(C2CC(c3ccccc3)=NN2C(=O)COC(=O)c2ccc(Cl)nc2)cc1 (stereo not given) ?
Peg3 prom inh: -68.5; PAX8 inh HTS: 2.1; EBV LMP1 NFkB: 1.5; Shn3 3UTR inh: -6.0; HIF-2a block: -66.5; TRPM1 prom inh: -4.1

How did Cc1noc(C)c1NC(=O)Nc1ccc2c(c1)C(=O)N(C)[C@@H]1CC[C@H](CC(=O)N(C)C)O[C@@H]1CO2 do in these assays?
PAX8 inh HTS: 0.6

What do the screens show for `NC(=O)c1ccsc1NC(=O)CCS(=O)(=O)c1ccc(Cl)cc1`?
Peg3 prom inh: -0.2; PAX8 inh HTS: 64.7*; EBV LMP1 NFkB: 7.0; Shn3 3UTR inh: -30.6; HIF-2a block: -16.5; TRPM1 prom inh: 3.5

Results for O=C(c1cc(C2CC2)on1)N1CCN(C(c2ccccc2)c2ccccc2)CC1 ?
Peg3 prom inh: 0.4; PAX8 inh HTS: -7.6; EBV LMP1 NFkB: -27.2; Shn3 3UTR inh: 6.5; HIF-2a block: 19.3

What do the screens show for `Cc1ccc(S(=O)(=O)N[C@H]2C=C[C@H](CC(=O)O)O[C@@H]2CO)cc1`?
PAX8 inh HTS: -3.4

Results for Nc1c(Cl)cnn(-c2ccccc2)c1=O ?
Peg3 prom inh: 7.3; PAX8 inh HTS: 8.1; Shn3 3UTR inh: 3.6; HIF-2a block: -4.5

How did C[C@H]1CN([C@@H](C)CO)C(=O)c2cc(NC(=O)CCN3CCOCC3)ccc2O[C@@H]1CN(C)Cc1ccccc1 do in these assays?
PAX8 inh HTS: -20.1

How did CCCN1C/C(=C/c2ccc3c(c2)OCO3)C(=O)/C(=C/c2ccc3c(c2)OCO3)C1 do in these assays?
Peg3 prom inh: 106.6*; PAX8 inh HTS: 4.0; EBV LMP1 NFkB: -59.5; Shn3 3UTR inh: -9.6; HIF-2a block: 89.0*; TRPM1 prom inh: 84.1*

How did CO[C@H]1CN(C)C(=O)c2cc(NC(=O)Nc3ccc(Cl)cc3)ccc2OC[C@H](C)N(C(=O)Nc2c(C)noc2C)C[C@H]1C do in these assays?
PAX8 inh HTS: 12.3

What do the screens show for `C=C[C@@H](COC(=O)c1ccc([N+](=O)[O-])cc1)N(Cc1ccc(OC)cc1)S(=O)(=O)c1ccc(Br)cc1`?
PAX8 inh HTS: 4.5

Results for Cc1ccc(-c2nn(-c3cc(N4CCNCC4)ccc3[N+](=O)[O-])c(=O)c3ccccc23)cc1 ?
Peg3 prom inh: 102.2*; PAX8 inh HTS: 10.4; EBV LMP1 NFkB: -11.4; Shn3 3UTR inh: 28.8; HIF-2a block: 17.1; TRPM1 prom inh: 46.5

Results for CCCCCCCC[n+]1cccc2c3ccccc3ccc21 ?
Peg3 prom inh: 54.0*; PAX8 inh HTS: 81.5*; EBV LMP1 NFkB: 32.8; Shn3 3UTR inh: 80.3; HIF-2a block: -39.7; TRPM1 prom inh: 85.8*

What do the screens show for `CC(C)N(Cc1ccccc1)C(=O)COC(=O)c1cnc(Cl)c(Cl)c1`?
Peg3 prom inh: 82.9*; PAX8 inh HTS: -14.1; EBV LMP1 NFkB: 5.9; Shn3 3UTR inh: 3.6; HIF-2a block: 23.0; TRPM1 prom inh: 47.1

How did Cc1cc(C)n(-c2ccc(C(=O)Nc3ccc(C)c(S(=O)(=O)N4CCOCC4)c3)cc2)n1 do in these assays?
Peg3 prom inh: 34.1; PAX8 inh HTS: 6.0; EBV LMP1 NFkB: 8.5; Shn3 3UTR inh: 56.8; HIF-2a block: -1.7; TRPM1 prom inh: 69.4*

Results for C[C@@H]1CCCCO[C@@H](CN(C)Cc2ccc(Cl)c(Cl)c2)[C@H](C)CN([C@H](C)CO)C(=O)c2cc(NC(=O)Nc3ccc(C(F)(F)F)cc3)ccc2O1 ?
PAX8 inh HTS: 90.5*

What do the screens show for `COc1ccc(S(=O)(=O)N(C)C[C@H]2Oc3ncc(/C=C/c4ccccc4)cc3C(=O)N([C@@H](C)CO)C[C@H]2C)cc1`?
PAX8 inh HTS: -16.4
